Measured values: the supplement of paper PMC10681739

Target: RUNX1 (UniProt Q01196)
Test: RUNX1 binding intensity (PBM fluorescence), RUNX1 alone (arbitrary fluorescence units); higher = stronger binding
Details: RUNX1 concentration 2 nM; ETS1 concentration 0 nM
Procedure: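 Cooperative gcPBM on 36-bp genomic probes with neighbouring ETS1 and RUNX1 sites. Recombinant human RUNX1 (2 nM) was incubated alone or with ETS1 (25 nM) and detected with anti-RUNX1 antibody plus Alexa488 secondary. Values are medians over 4 replicate spots; the RUNX1+ETS1 data were normalised to the RUNX1-only data. The probes sit in constant array flanks that are not printed.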
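Note: Full-length recombinant human RUNX1 bound to double-stranded 36-bp genomic probes on a high-density microarray, scored as Alexa488 fluorescence per spot via anti-RUNX1 antibody, median of four replicate spots.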

RUNX1, sequence (Q01196 whole entry): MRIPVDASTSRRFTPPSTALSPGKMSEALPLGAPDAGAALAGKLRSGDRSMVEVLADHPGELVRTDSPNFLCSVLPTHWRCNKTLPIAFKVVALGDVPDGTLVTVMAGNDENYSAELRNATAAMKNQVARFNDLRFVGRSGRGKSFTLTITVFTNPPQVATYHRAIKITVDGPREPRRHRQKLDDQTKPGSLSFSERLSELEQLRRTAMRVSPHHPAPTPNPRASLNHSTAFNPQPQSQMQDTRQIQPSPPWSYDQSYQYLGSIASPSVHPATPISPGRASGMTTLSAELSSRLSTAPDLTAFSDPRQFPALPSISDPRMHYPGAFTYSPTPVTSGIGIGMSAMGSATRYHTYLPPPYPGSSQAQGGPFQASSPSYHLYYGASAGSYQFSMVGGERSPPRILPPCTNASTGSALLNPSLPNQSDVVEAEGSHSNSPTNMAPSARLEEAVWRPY

| Sequence | RUNX1 binding intensity |
| --- | --- |
| TCCTGCCCTCCCATCCTGTGGTCAGAGGCCAGGGCT | 854 |
| AGGAGAAGGAAGAGGATGTTGAGGTTGGGGGAAACC | 726 |
| GCCGTAGCGGAAGAGTGTTCGTGGTCATGTGACGCC | 718 |
| TTCTCATCCGGCCGGCTTGCTTTCCCCTGCGGTCGT | 962 |
| ATGCCTGTAGGAGGATGTGGTTTCTACACAACTCTG | 926 |
| ACCATAAGGACCGGAAGCAGAGACCACACTGGTGCT | 831 |
| GCCCACCCGCTTCCGGTTGTGGGCCCCGCCCGCCGA | 801 |
| GAAAGCTGCACTATTTCCTGAGGTTAGAGGTTTAAA | 815 |
| ACGTCAGCATCCGCCGGGCTCGCGGTAAGGTGTGAG | 736 |
| GCGGGCGGAAGTGCCGAGGTTGTACCGCGGCGCTGG | 714 |
| GTTGCCCCACTTCCTGCCAGTGGTTTTTGGTTGGCC | 944 |
| GCGCCAGTCACCGTTTCCTGTGGTTTGCTGCCCGCC | 1050 |
| GGCGGTGCACTCTGGGAAATGTGGTTTTCGCGGCGC | 1090 |
| CAAGCTGGCAGGAAGCGCGGTGCAACCACAAGAGTC | 765 |
| CTAAACCGGAAGCCGCCCCTCTGACCGCTCTAAAAC | 1070 |
| CATGGGGAGGAGGAAGTGGTGGCGGCCGCAGGCCAG | 799 |
| GCAACTGAACAGGAAACTAAAAAACCACAACACTTA | 1900 |
| CGTTTCCTGTCTGGGACTGCGCCCACGCGGTCACGT | 966 |
| TGCGCGCCGGCTTCCGCTGCGGCCAGTCGGGCGGCG | 647 |
| ATCAAACCCCAGGATATGTTGGTTTTGTAGGTTGTC | 874 |

| Sequence | RUNX1 binding intensity |
| --- | --- |
| TATGTCTGACTTCCGCTCGTGGTTTCCATCTTAGCC | 895 |
| GAGTTCTAGACTACAGGATGTGGTTAGAAGAAAAGA | 837 |
| AGCTTGACGAAGGCTTCCTGTGGTTTGGGTTGATGT | 824 |
| CACTCCCCGAATCCGGTCTGCGGCGCGCTCGGGGCC | 774 |
| AACAAAGAGAGAGGAAGTGGGTTGGGCGGGGGGGGT | 1010 |
| AACAGCTTCCGGCACGGGGGCTGTGGTTGTGTTGGA | 790 |
| AGTTTCTTCTTTCCGGTGGGTTTGTGGTCTTGCTGA | 1390 |
| AATCCCGGAAACGCGGATTCAGCGGAGCGCGGTGAC | 735 |
| TAGCATGTGAGCTTCCTGTGGGTTTGTGCAGCCCCA | 708 |
| GTTGTGCTCTTTCCTGCTTCCCGCAGTTTTTTAGTT | 1470 |
| AGGACCGGAAGTGCCCGAGGGCGGCCGCAGAACGGT | 719 |
| TCCCTTACCTTCCTGCTGCCACCAAACCACCAAACC | 2510 |
| GTTTCCACTTCCTGCTGTGCAGCAGTACCACCAAGA | 992 |
| TGCCACATCCTGCCCCTCCCCAGGTCTAACCACCAA | 1260 |
| CCCATTTCCTGCTCTCCAGAGTTAACCACTGAAGTC | 1440 |
| CTCTCACTTCCCGTGTGAGAAAAACCACAGAAAAGC | 1890 |
| CTCTCTGGGCGGAAGGAACGCGGTCACCCTGAGAAA | 833 |
| TGGAAGGCCGGAAAAGGTTTACCACCACACTCCGGT | 791 |
| AGTCTAACCAACAAAGGATGTGGTAGGTAAAAGGTT | 834 |
| ACAAGGAGGAAAAGGAAATGAACCACGAATAGCAAA | 817 |
